Screening data from PubChem.
Only a sample is shown.
aSyn 5UTR act = Activators via SNCA 5'UTR binding, MLPCN | AID 1814 | activity score, % (tested at 7.5 µM), hits read low | alpha-synuclein 5'UTR reporter, activators screen | 300,000 compounds, 7.1% hits; in the data active = activity score below about -60%
Of the large screens only hits and unclear results are named; the others gave an inactive call.

O=C(COC(=O)c1ccccc1-n1cnnn1)c1ccc(Br)cc1	aSyn 5UTR act -94.7
CCCc1ccc(OCC(=O)Nc2cc(S(=O)(=O)CC)ccc2O)cc1	aSyn 5UTR act -170.6
COP(=O)(OC)C(Nc1ccc(C)cc1)c1ccc([N+](=O)[O-])cc1 (stereo not given)	aSyn 5UTR act -158.8
Cc1ccc(CSc2ncnc3c2cnn3-c2ccccc2)cc1	aSyn 5UTR act -136.7
Cn1c(CCNC(=O)c2ccco2)nc2cc(NC(=O)c3ccco3)ccc21	aSyn 5UTR act -144
O=C(Cn1c(/C=C/c2ccccc2)nc2ccccc21)Nc1ccc(F)cc1	aSyn 5UTR act -71.5
Cc1nc2cc(NC(=O)N3CCCCC3)ccc2n1C	aSyn 5UTR act -71
Cc1c(Cl)cccc1NC(CC(=O)c1ccccc1)C(=O)O (stereo not given)	aSyn 5UTR act -102
CCc1c(C)sc(NC(=O)c2cccs2)c1C#N	aSyn 5UTR act -158
CCc1nnc(NC(=O)c2cc(-c3ccccc3)nn2-c2ccccc2)s1	aSyn 5UTR act -164.6
CC1(C)CC(=O)c2sc(NS(=O)(=O)Cc3ccccc3)nc2C1	aSyn 5UTR act -62.9
Cc1cc(C)c2c(c1)/C(=N\N=c1\sc3ccccc3n1C)C(=O)N2	aSyn 5UTR act -106.7
FC(F)Sc1ccc(NC(=S)NCC2CCCCC2)cc1	aSyn 5UTR act -67
CCCCOC(=O)Nc1ccc(N(C)C)cc1	aSyn 5UTR act -162
CCOC(=O)C(C)Oc1cccc2c(=O)n(CC(=O)NCc3ccc(F)cc3)ccc12 (stereo not given)	none
c1ccc2[nH]c(-c3ccc4c(c3)OCO4)nc2c1	none
N#CCCN1CCN(C(=S)c2ccc(-c3ccc(Cl)cc3)o2)CC1	aSyn 5UTR act -88
Cc1snc(SCC(=O)c2ccc(F)cc2)c1C#N	aSyn 5UTR act -124
CC(C)c1[nH]nc2c1C(c1ccco1)C(C#N)=C(N)O2 (stereo not given)	aSyn 5UTR act -133
O=C1c2ccccc2C(=O)N1CCOc1ccccc1Br	aSyn 5UTR act -71
CN(C(=O)c1cc2sccc2n1C)C1CCCCC1	aSyn 5UTR act -109.6
COC(=O)Nc1ccc(OCc2ccccc2)cc1	aSyn 5UTR act -111.5
C=CCOc1nc(-c2ccccc2Cl)nc2ccccc12	none
CCn1c(C)nc2cc(C(=O)N/N=C/c3ccccc3C)ccc21	aSyn 5UTR act -142
COc1cc(OC)cc(C(=O)Oc2ccc(/C=N/Nc3nc4ccccc4s3)cc2OC)c1	aSyn 5UTR act -512.9
C/C(=N\NC(=O)c1c[nH]c2ccccc12)c1ccc(C)s1	aSyn 5UTR act -186
CNC[C@H](Cc1ccccc1)NC[C@@H](Cc1cccc2ccccc12)NCCc1ccc(C)cc1	none
CC(=O)c1ccc(NC(=S)N2CCCC(CO)C2)cc1 (stereo not given)	aSyn 5UTR act -82
O=C(Nc1ccc(Br)cn1)c1ccc(Cl)s1	aSyn 5UTR act -167
Cc1ccc(NC(=O)NCC(c2ccccc2)N(C)C)cc1 (stereo not given)	aSyn 5UTR act -107
O=C(Cc1ccccc1)Nc1nc2ccccc2s1	aSyn 5UTR act -102.2
CN(C)c1oc(/C=C/c2ccccc2)nc1C#N	aSyn 5UTR act -261.9
Nc1ccc(-c2nc3cc([N+](=O)[O-])ccc3o2)cc1	aSyn 5UTR act -146
COc1cccc(OC)c1C(=O)NNC(=O)c1cccc(COc2ccc3c(c2)CCC3)c1	aSyn 5UTR act -91
NNCCc1ccccc1	aSyn 5UTR act -132.6
CC1(c2ccccc2)CC(c2ccccc2)=Nc2ccccc2N1 (stereo not given)	aSyn 5UTR act -104
Cc1ccc(-c2nn(-c3ccccc3)cc2C=O)o1	aSyn 5UTR act -88
COC(=O)c1c(-c2cccnc2)csc1NC(=O)c1ccc2c(c1)OCO2	aSyn 5UTR act -76.5
Fc1ccc(OCc2nc(-c3cccs3)no2)cc1	aSyn 5UTR act -123
Cc1cc(C)c2nc(NNC(=O)c3ccc(S(=O)(=O)N4CC(C)CC(C)C4)cc3)sc2c1 (stereo not given)	none
O=C(Nc1ccc(Br)cc1)c1ccco1	aSyn 5UTR act -154
Cc1ccccc1Nc1nnc(SCC(=O)Nc2ccccc2[N+](=O)[O-])s1	aSyn 5UTR act -81
CCC1CCCCN1C(=O)c1ccc(OC2CCN(C(=O)CCOC)CC2)cc1 (stereo not given)	aSyn 5UTR act -82
Cc1cc(C(=O)NC2CCCCCCC2)ccc1[N+](=O)[O-]	aSyn 5UTR act -141.0
C/C(=N/Nc1ccnc2cc(Cl)ccc12)c1ccc(O)cc1	aSyn 5UTR act -118.2
Cc1cccc(-n2ncc3c(NCCCO)ncnc32)c1	aSyn 5UTR act -101
Cc1cccc2sc(N(CCCN(C)C)C(=O)c3ccc4ncsc4c3)nc12	aSyn 5UTR act -91.9
COc1ccc(NC(=O)CSc2ccc(C)cc2)cc1	aSyn 5UTR act -149
COc1ccc2c(c1)C(=NN)c1cc(OC)ccc1-2	aSyn 5UTR act -65
COc1ccc(C2=NN(CN3C(=O)C(=O)c4ccccc43)C(c3ccc(C)cc3)C2)cc1 (stereo not given)	aSyn 5UTR act -116
O=C(Nc1ccc(Cl)cn1)c1ccc2nccnc2c1	aSyn 5UTR act -112.1
COc1cc2cc3c(N)c(C(=O)NCc4ccco4)sc3nc2cc1OC	aSyn 5UTR act -284.2
CCC(C)(C)c1nnc(NC(=O)c2cccc([N+](=O)[O-])c2)s1	aSyn 5UTR act -147
COc1ccccc1C(=O)NNC(=O)c1ccccc1F	aSyn 5UTR act -97
O=[N+]([O-])c1ccc(N/N=C/c2cccc(O)c2)cc1	aSyn 5UTR act -171
O=C(NCCc1ccccc1F)c1cccc2cccnc12	aSyn 5UTR act -147
Cc1ccc(C(=O)CSc2nsc(C)c2C#N)cc1	aSyn 5UTR act -149
COc1ccc(-c2nnc(-c3ccc(N(C)C)cc3)o2)cc1	aSyn 5UTR act -148
Cc1cc(C)n(-c2nc(-c3ccc(Cl)c(Cl)c3)cs2)n1	aSyn 5UTR act -108.8
CC1Cc2cc(/C(O)=C3/C(=O)C(=O)N(Cc4ccco4)C3c3cccs3)ccc2O1 (stereo not given)	aSyn 5UTR act -82
O=C(CSc1nnc(NC(=O)c2ccccc2F)s1)NCC1CCCO1 (stereo not given)	aSyn 5UTR act -72
Cc1ccc(/C=N/Nc2ncc(Cl)cc2Cl)s1	aSyn 5UTR act -148
O=C(Nc1cnc2ccccn2c1=O)c1ccc(Cl)cc1	aSyn 5UTR act -139
Cc1cc(=O)[nH]c(N/N=C/c2ccccn2)n1	none
[O-]/C(=C(\C(=S)Nc1cccc2ccccc12)[n+]1ccccc1)c1ccc(Cl)s1	aSyn 5UTR act -63.3
CCn1c(COc2ccc(OC)cc2)nc2ccccc21	aSyn 5UTR act -94
COC(=O)c1sc(-c2cccs2)cc1N	aSyn 5UTR act -86
OCC1(Cc2ccccc2)CCN(Cc2cnc(-c3ccc(Cl)cc3)nc2)CC1	aSyn 5UTR act -74
COc1ccc(C(=O)OCCc2ccc(O)cc2)cc1	aSyn 5UTR act -179.0
CC(=O)C(/C=N/c1cc(-c2ccc(C)cc2)nn1-c1ccccc1)=C(\C)O	aSyn 5UTR act -197.7
COc1ccc(C)cc1N(C(=O)COc1cccc(F)c1)c1nc2ccccc2s1	aSyn 5UTR act -110
CC(=O)c1ccc(OCc2cc(C(=O)N3CCOCC3)no2)cc1	aSyn 5UTR act -154.3
O=C1NC(c2ccccc2Cl)=N/C1=C/c1ccco1	aSyn 5UTR act -142.1
COc1ccc(OCc2csc(N)n2)cc1	aSyn 5UTR act -117
N/C(=N\N=C\c1ccc([N+](=O)[O-])cc1)c1nonc1N	aSyn 5UTR act -154.5
